Several values for one entry are separate records, joined by “and”; a condition that tells them apart may be missing. Identical values can stand only once. Records with an inconclusive call do not appear. A call without a number means that no potency is given here. Where a structure was tested more than once in an assay, its records may differ in their call. Activity calls are given as the source filed them. Unless noted, calls come from the whole dose curve; as a rule, active = well fitted curve in the direction sought with a large enough effect in the repeat runs; inconclusive = weak or mixed curves; inactive = no such curve, though single readings can be large; an effect the other way counts as inactive or inconclusive.
Legend:
[1] = Human pregnane X receptor (PXR) small molecule agonists, qHTS cell viability counter screen (AID 1346977); note: nearly all actives have a fitted effect of over 50% in size; note: potency is the fitted concentration of half-maximal effect
In short: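 Cytotoxicity counter screen run in the same wells as the PXR luciferase assay, using PXR-Luc HepG2 cells in charcoal-stripped serum medium. Viability: CellTiter-Fluor fluorescence after 24hr compound treatment.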

[2] = Caspase-3/7 induction in HepG2 cells by small molecules, qHTS assay (AID 1346978); note: nearly all actives have a fitted effect of over 15% in size; note: potency is the fitted concentration of half-maximal effect
In short: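 Caspase-3/7 induction was measured by Caspase-Glo 3/7 luminescence (30 min, room temperature) after a 17 hr compound exposure of wild-type HepG2 cells seeded at 2,000 per well and pre-incubated 5 hr.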

[3] = Caspase-3/7 induction in CHO-K1 cells by small molecules, qHTS cell viability counter screen (AID 1346979); note: nearly all actives have a fitted effect of over 35% in size; note: potency is the fitted concentration of half-maximal effect
In short: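 Cytotoxicity counter screen run in parallel with the caspase-3/7 assay: CHO-K1 cells, 16hr compound treatment at 37C, then CellTiter-Fluor for 1hr before fluorescence reading.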

[4] = Caspase-3/7 induction in CHO-K1 cells by small molecules, qHTS assay (AID 1346980); note: nearly all actives have a fitted effect of over 15% in size
In short: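 Luminescent Caspase-Glo 3/7 read (30min, room temperature) quantified apoptosis induction. Cells were wild-type CHO-K1, treated with compound for 17hr at 37 C and 5% CO2.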

[5] = Caspase-3/7 induction in HepG2 cells by small molecules, qHTS cell viability counter screen (AID 1346981); note: nearly all actives have a fitted effect of over 30% in size; note: potency is the fitted concentration of half-maximal effect
In short: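 In this quantitative HTS counter screen, compounds delivered in DMSO were left on unmodified HepG2 cells for 16 hr at 37 C. Viability was then determined fluorometrically with CellTiter-Fluor, in parallel with caspase-3/7 induction in the same wells.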

[6] = target: Nuclear receptor subfamily 1 group I member 2 (Homo sapiens) (UniProt O75469); test: Human pregnane X receptor (PXR) small molecule agonists, qHTS assay (AID 1346982); note: nearly all actives have a fitted effect of over 35% in size; note: potency is the fitted concentration of half-maximal effect
Chain of Nuclear receptor subfamily 1 group I member 2 (Homo sapiens) (O75469 whole entry, looked up): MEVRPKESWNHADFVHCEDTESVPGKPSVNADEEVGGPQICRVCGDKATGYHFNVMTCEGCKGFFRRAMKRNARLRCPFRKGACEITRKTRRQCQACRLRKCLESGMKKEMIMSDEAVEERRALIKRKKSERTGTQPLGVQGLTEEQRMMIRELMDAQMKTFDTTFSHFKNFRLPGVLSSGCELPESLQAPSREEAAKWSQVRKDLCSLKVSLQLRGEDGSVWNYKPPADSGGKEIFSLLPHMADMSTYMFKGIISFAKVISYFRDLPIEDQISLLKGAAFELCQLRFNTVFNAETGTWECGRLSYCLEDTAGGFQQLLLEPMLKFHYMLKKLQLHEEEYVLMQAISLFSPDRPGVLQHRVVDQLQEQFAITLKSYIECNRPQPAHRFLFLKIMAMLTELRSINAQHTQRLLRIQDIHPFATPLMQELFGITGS
In short: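 Reporter HepG2 cells expressing PXR-Luc are cultured in charcoal-stripped FBS (5%), treated with compounds for 24 hr at 37 C, and assayed by ONE-Glo luminescence after 30 min at room temperature.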

[7] = target: Acetylcholinesterase (Homo sapiens) (UniProt P22303); test: Acetylcholinesterase (AChE) small molecule antagonists: colormetric cell-based qHTS assay (AID 1347395; calls by dose curve; note: nearly all actives have a fitted effect of over 30% in size)
Chain of Acetylcholinesterase (Homo sapiens) (P22303 whole entry, looked up): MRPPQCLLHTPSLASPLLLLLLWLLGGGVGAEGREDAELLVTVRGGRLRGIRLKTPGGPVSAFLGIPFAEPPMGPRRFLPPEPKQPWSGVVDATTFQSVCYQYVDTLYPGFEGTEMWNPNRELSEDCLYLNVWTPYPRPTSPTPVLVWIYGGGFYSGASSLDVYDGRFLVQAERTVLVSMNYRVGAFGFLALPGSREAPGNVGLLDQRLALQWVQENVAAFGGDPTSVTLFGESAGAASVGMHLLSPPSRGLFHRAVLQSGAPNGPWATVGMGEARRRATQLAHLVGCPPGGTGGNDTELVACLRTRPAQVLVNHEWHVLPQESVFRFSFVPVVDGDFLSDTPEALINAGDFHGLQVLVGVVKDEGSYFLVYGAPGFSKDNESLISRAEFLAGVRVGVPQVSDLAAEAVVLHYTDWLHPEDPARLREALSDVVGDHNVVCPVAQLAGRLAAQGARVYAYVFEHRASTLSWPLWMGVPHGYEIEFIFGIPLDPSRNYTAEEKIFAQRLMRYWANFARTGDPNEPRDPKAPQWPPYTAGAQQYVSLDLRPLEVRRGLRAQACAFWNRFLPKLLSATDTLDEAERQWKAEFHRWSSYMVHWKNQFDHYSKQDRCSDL
In short: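 Cells (SH-SY5Y, 2,000 per well) are seeded and left overnight at 37 C. Compound is added for 30 min, then DTNB and acetylthiocholine for a further 90 min at 37 C before absorbance-based thiocholine detection.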

[8] = target: Nuclear receptor subfamily 1 group I member 2 (Rattus norvegicus) (UniProt Q9R1A7); test: Rat pregnane X receptor (rPXR) activation by small molecules, qHTS assay (AID 1346983); details: rPXR luciferase reporter cells, One-Glo luminescence, 24 h; max activation: stronger effect = higher value; note: nearly all actives have a fitted effect of over 20% in size
Chain of Nuclear receptor subfamily 1 group I member 2 (Rattus norvegicus) (Q9R1A7 whole entry, looked up): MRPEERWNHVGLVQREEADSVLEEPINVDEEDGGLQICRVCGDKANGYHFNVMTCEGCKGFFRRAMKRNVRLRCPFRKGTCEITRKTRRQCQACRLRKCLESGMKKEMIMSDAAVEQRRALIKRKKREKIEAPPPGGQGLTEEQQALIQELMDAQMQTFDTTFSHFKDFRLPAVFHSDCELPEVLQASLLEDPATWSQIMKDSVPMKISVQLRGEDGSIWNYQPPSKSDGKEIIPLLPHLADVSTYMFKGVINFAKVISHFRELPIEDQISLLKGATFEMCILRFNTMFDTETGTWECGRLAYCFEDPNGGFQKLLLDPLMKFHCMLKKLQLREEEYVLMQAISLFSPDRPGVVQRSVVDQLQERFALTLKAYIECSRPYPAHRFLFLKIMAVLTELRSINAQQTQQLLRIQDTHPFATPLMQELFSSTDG
In short: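 Luminescent readout (One-Glo luciferase, 30 min room temperature) followed 24 hr compound treatment at 37 C of rPXR cells plated 2,000 per well and preincubated 5hr; qHTS format with compounds delivered in DMSO.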

[9] = target: Nuclear receptor subfamily 1 group I member 2 (Homo sapiens) (UniProt O75469); test: CYP3A4 induction through human pregnane X receptor (PXR) by small molecules, qHTS assay (AID 1346984); note: nearly all actives have a fitted effect of over 40% in size
In short: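 Induction measured in HepG2-based DPX-2 cells co-expressing human PXR and a CYP3A4 promoter-driven luciferase. After a 24-hour compound exposure, cells received CYP3A4 luciferin substrate at 3uM final for 3 hours, and light output was then recorded.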

[10] = target: Nuclear receptor subfamily 1 group I member 2 (Homo sapiens) (UniProt O75469); test: Human pregnane X receptor (PXR) activation by small molecules, qHTS assay (AID 1346985); note: nearly all actives have a fitted effect of over 40% in size
In short: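 DPX-2 cells (HepG2 co-transfected with a PXR response element and a CYP3A4-promoter luciferase construct) were seeded at 2,000 per well, rested 5 hr at 37C, then exposed to DMSO-dissolved compounds for 24 hr. Activation was read as luciferase luminescence.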

Structure (SMILES)	Potency [1]	Potency [2]	Potency [3]	Potency [4]	Potency [5]	Potency [6]	Potency [7]	max activation [8]	Potency [9]	Potency [10]
CCNc1nc(NC(C)C(C)C)nc(SC)n1 (centres undefined)	inactive	inactive	inactive	inactive	inactive	30.6 µM (active)	inactive			
CCn1cc[n+](C)c1 (tested in a mixture with another compound)	inactive	inactive	inactive	inactive	inactive	inactive				
CO/N=C(/C1=NOCCO1)c1ccccc1Oc1ncnc(Oc2ccccc2Cl)c1F	9.68 µM (active)	inactive	1.72 µM (active)	inactive	30.6 µM (active)	27.3 µM (active)	inactive			
CCOC(=O)Cc1ccccc1	inactive	inactive	inactive	inactive	inactive	inactive	inactive			
CCCCC(CC)COC(=O)OOC(C)(C)C (centres undefined)	inactive	inactive	inactive	inactive	inactive	inactive	inactive			
O=[N+]([O-])c1ccccc1-c1ccccc1	inactive	inactive	inactive	inactive	inactive	inactive	inactive			
COc1c2c(cc3c1OCO3)CCN(C)C2	inactive	inactive	inactive	inactive	inactive	inactive	inactive	-1.49% (inactive)	inactive	inactive
CN	inactive	inactive	inactive	inactive						
CCN(CC)C(=S)S	28.2 µM (active) and inactive	inactive and 27.1 µM (active)	13.8 µM (active) and 7.65 µM (active) and 27.3 µM (active)	inactive	inactive	27.1 µM (active) and 61.1 µM (active)	inactive		inactive	inactive
COCCC#N	inactive	inactive	inactive	inactive	inactive	inactive	inactive			
CNC(C)(C)Cc1ccccc1	inactive	inactive	inactive	inactive	inactive	inactive	inactive	-0.549% (inactive)	inactive	inactive
CCCCc1ccccc1	inactive	inactive	inactive	inactive	inactive	inactive	inactive			
CC(Cc1ccccc1)N(C)Cc1ccco1 (centres undefined)	inactive	inactive	inactive	inactive	inactive	inactive	inactive			
ClCBr	inactive	inactive	inactive	inactive	inactive	inactive	inactive			
N#Cc1ccc(N(CC(N)=O)CC(F)(F)F)cc1C(F)(F)F	inactive	inactive	inactive	inactive	inactive	inactive	inactive			
CCCCn1cc[n+](C)c1.[Cl][Fe-]([Cl])([Cl])[Cl]	inactive	inactive	inactive	inactive	inactive					
CC(=O)[O-].CC(=O)[O-].O.O.O.[Pb+2]	inactive	inactive	inactive	inactive						
[O]=[Cr](=[O])([OH])[O][Cr](=[O])(=[O])[OH]	8.71 µM (active) and 6.1 µM (active)	9.78 µM (active) and 13.7 µM (active)	7.77 µM (active) and 15.3 µM (active)	inactive	5.5 µM (active) and 4.85 µM (active)	8.71 µM (active) and 9.67 µM (active)	inactive	-13.2% (inactive) and 6.2% (inactive)	inactive	inactive
COC(=O)C(C)N(C(=O)c1ccco1)c1c(C)cccc1C (centres undefined)	inactive	inactive	inactive	inactive	inactive	10.9 µM (active)	inactive			
O=C(N[C@H]1N=C(c2ccccc2F)c2cccc3c2N(CC3)C1=O)c1cc2ccccc2[nH]1	inactive	inactive	inactive	inactive	inactive	18.8 µM (active)	inactive			
COP(=S)(NC(C)C)Oc1ccc(C)cc1[N+](=O)[O-] (centres undefined)	inactive	inactive	inactive	inactive	inactive	30.6 µM (active)	inactive			
CCN(CC)C(=O)N[C@@H]1C=C2c3cccc4[nH]cc(c34)C[C@@H]2N(C)C1	inactive	inactive	inactive	inactive	inactive					
O.O.O.O.O.O.O.O=S(=O)([O-])[O-].[Co+2]	inactive	inactive	inactive	inactive	inactive					
